# From PubChem BioAssay AID651605 (National Center for Advancing Translational Sciences (NCATS), 2012)
# “And” between values parts separate entries of the source, which are not always exact repeats. Identical values can stand only once. Results filed as inconclusive are left out. The source made the active and inactive calls. The call rests on the fitted dose curve; in most records, active means well fitted inhibition curve with a large enough effect; inconclusive means small, poorly fitted or top-dose-only effect; inactive means flat fitted curve, though single readings scatter.
# Biological target: Ubiquitin carboxyl-terminal hydrolase 1 (Homo sapiens) (UniProt O94782)
# Test: Inhibitors of USP1/UAF1: SAR in Primary Assay
# Conditions: Recombinant USP1/UAF1, Ub-Rhodamine cleavage fluorescence; series mostly up to 57.1 µM; activity change, negative = inhibition: at the top concentration
# Excerpt: Deubiquitinating enzymes (DUBs) are a class of enzymes that can cleave isopeptide bond formed between the C-terminal carboxylate of ubiquitin and a lysine side-chain amino group on the target protein. Among them, ubiquitin specific proteases (USPs) constitute the largest DUB family. Human USPs are emerging as promising targets for pharmacological intervention because of their connection to a number of human diseases, including prostate, colon and breast cancer (1, 2), pediatric acute lymphoblastic leukemia (3), and familial cylindromatosis (4). The advantage of inhibiting USPs lies in the potential specificity of therapeutic intervention that can lead to better efficacy and reduce nonspecific side effects. In a collaboration between the University of Delaware and the NIH Chemical Genomics Center, a high-throughput screen assay was developed to screen for USP1/UAF1 inhibitors (5). This assay was used to test the analogs that were synthesized based on SAR around the original hit. NIH Chemical Genomics Center [NCGC] NIH Molecular Libraries Probe Centers Network [MLPCN] MLPCN Grant: DA030552-01 Assay Submitter (PI): Zhihao Zhuang, University of Delaware 1. Priolo, C., et al. (2006) The isopeptidase USP2a protects human prostate cancer from apoptosis. Cancer Res 66, 8625-8632 2. Popov, N., et al. (2007) The ubiquitin-specific protease USP28 is required for MYC stability. Nat Cell Biol 9, 765-774 3. De Pitta, C., et al. (2005) A leukemia-enriched cDNA microarray platform identifies new transcripts with relevance to the biology of pediatric acute lymphoblastic leukemia. Haematologica 90, 890-898 4. Kovalenko, A., et al. (2003) The tumour suppressor CYLD negatively regulates NF-kappaB signalling by deubiquitination. Nature 424, 801-805 5. Chen, J., et al. (2011) Selective and cell-active inhibitors of the USP1/ UAF1 deubiquitinase complex reverse cisplatin resistance in non-small cell lung cancer cells. Chem Bio 18(11):1390-400.
# 3 microliters of reagents (buffer in columns 3 and 4 as negative control and 1nM USP1/UAF1 complex in columns 1, 2, and 5-48) are dispensed into Greiner black solid bottom 1536-well assay plates. Compounds are then transferred via Kalypsys pin tool equipped with 1536-pin array (10nl slotted pins, V&P Scientific, San Diego, CA). Following an incubation step of 15 min at room temperature, 1ul of Ub-Rho substrate (150nM final concentration) is added to initiate the reaction. The plates are immediately centrifuged at 1000 rpm for 15 seconds, and subsequently transferred to a ViewLux high-throughput CCD imager (PerkinElmer) wherein kinetic measurements of fluorescence are acquired using 480 nm excitation/540 nm emission filter set (6 reads every 60 seconds, see Table 1). All reagents are diluted in an assay buffer consisting of 50mM HEPES (pH 7.8), 0.5mM EDTA, 0.1 mg/ml BSA, 1mM TCEP, and 0.01% Tween-20.
# Chain of Ubiquitin carboxyl-terminal hydrolase 1 (Homo sapiens) (O94782 whole entry, looked up): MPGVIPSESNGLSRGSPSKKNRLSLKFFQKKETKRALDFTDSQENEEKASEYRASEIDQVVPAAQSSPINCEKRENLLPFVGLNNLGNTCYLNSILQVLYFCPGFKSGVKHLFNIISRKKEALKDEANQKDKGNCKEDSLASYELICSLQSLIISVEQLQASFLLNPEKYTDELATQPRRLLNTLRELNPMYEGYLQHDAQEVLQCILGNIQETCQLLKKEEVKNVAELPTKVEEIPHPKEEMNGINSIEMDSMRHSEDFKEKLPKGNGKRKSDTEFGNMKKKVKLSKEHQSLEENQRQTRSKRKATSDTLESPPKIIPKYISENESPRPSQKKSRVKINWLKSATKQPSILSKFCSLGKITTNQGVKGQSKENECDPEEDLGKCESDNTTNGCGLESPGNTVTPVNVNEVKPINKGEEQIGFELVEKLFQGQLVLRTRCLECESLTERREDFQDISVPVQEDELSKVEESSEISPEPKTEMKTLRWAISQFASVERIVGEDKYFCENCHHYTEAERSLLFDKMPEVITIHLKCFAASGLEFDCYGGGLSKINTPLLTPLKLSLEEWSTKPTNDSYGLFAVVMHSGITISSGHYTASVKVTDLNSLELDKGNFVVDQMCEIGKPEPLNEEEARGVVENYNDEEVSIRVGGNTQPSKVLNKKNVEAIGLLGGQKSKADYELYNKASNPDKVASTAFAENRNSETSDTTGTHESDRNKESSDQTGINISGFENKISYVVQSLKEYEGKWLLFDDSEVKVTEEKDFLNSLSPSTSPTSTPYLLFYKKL
SMILES,Potency,"activity change, negative = inhibition"
Cc1cnc(-c2ccccc2C(C)O)nc1NCC1CCN(c2cccnc2)CC1 (stereo not given),2410 nM (active),
FC(F)(F)c1ccccc1-c1nc(NCc2ccc(-c3cccnc3)cc2)c2ccccc2n1,607 nM (active),
N#Cc1ccc(-c2nc(NCc3ccc(-c4ccnc(C(F)(F)F)c4)cc3)c3ccccc3n2)cc1,,-19.2% (inactive)
CC(C)c1ccccc1-c1nc(NCc2ccc(-c3cccnc3)cc2)c2cccn2n1,215 nM (active),
Cc1cnc(-c2ccccc2C(C)C)nc1N(C)Cc1ccc(-c2cccnc2)cc1,681 nM (active),
FC(F)(F)c1cc(-c2ccc(CNc3nc(-c4ccncc4)nc4ccccc34)cc2)ccn1,19200 nM (active),
CC(C)c1ccccc1-c1ncc(F)c(NCc2ccc(-n3ccnn3)cc2)n1,17.1 nM (active),
Fc1cnc(-c2ccccc2C(F)F)nc1NCc1ccc(-c2cccnc2)cc1,1210 nM (active),
Cc1cnc(-c2ccccc2C(F)(F)F)nc1NCc1ccc(-c2cccnc2)cc1,271 nM (active),
FC(F)(F)c1ccccc1-c1nc(NCc2ccc(-c3cccnc3)cc2)c2[nH]cnc2n1,607 nM (active),
Cc1cnc(-c2ccccc2OC(C)C)nc1NCc1ccc(-n2ccnn2)cc1,429 nM (active),
Fc1ccccc1-c1nc(NCc2ccc(-c3cccnc3)cc2)c2ccccc2n1,3410 nM (active),
CC(C)c1ccccc1-c1nc(NCc2ccc(-c3cccnc3)cc2)c2[nH]cnc2n1,121 nM (active),
CC(C)c1ccccc1-c1nccc(NCc2ccc(-c3cccnc3)cc2)n1,121 nM (active),
COc1cnc(-c2ccccc2C(C)C)nc1NCc1ccc(-c2cccnc2)cc1,42.9 nM (active),
CC(C)c1ccccc1-c1ncc(F)c(NC2(c3ccc(-c4cccnc4)cc3)CC2)n1,38.3 nM (active) and 34.1 nM (active),
CC(C)c1ccccc1-c1ncc(F)c(NC(C)(C)c2ccc(-c3cccnc3)cc2)n1,192 nM (active),
Cc1cnc(-c2ccccc2C(C)O)nc1NCc1ccc(-c2cccnc2)cc1 (stereo not given),1360 nM (active),
Fc1cnc(-c2ccccc2C(F)F)nc1NCc1ccc(-c2ccn[nH]2)cc1,1520 nM (active),
CC(C)c1ccccc1-c1ncc(N)c(NCc2ccc(-c3cccnc3)cc2)n1,271 nM (active),

SMILES,Potency,"activity change, negative = inhibition"
Cc1cnc(-c2ccccc2CO)nc1NCC1CCN(c2cccnc2)CC1,7640 nM (active),
Cc1cnc(-c2ccccc2C2COC2)nc1NCC1CCN(c2cccnc2)CC1,,-6.08% (inactive)
Cc1cnc(-c2ccccc2C(C)C)nc1NCc1ccc(-c2ccc(F)nc2)cc1,60.7 nM (active),
CC(C)c1ccccc1-c1ncc(F)c(NCc2ccc(-c3cccnc3)s2)n1,242 nM (active),
Cc1cnc(-c2ccccc2C(C)C)nc1NCc1ccc(-c2cccnc2)cc1,68.1 nM (active),
CC(C)c1ccccc1-c1nc(NCc2ccc(-c3cccnc3)cc2)c2sccc2n1,121 nM (active),
CC(=O)c1ccccc1-c1ncc(C)c(NCc2ccc(-c3cccnc3)cc2)n1,7640 nM (active),
Fc1cc(Cl)cc(-c2ccc(CNc3nc(-c4ccccc4C(F)(F)F)nc4ccccc34)cc2)c1,2410 nM (active),
CC(C)c1ccccc1-c1nccc(NCc2ccc(-c3ccnc(C(F)(F)F)c3)cc2)n1,764 nM (active),
Cc1cnc(-c2ccccc2C(C)C)nc1NCc1ccc(C2CCCNC2)cc1 (stereo not given),7640 nM (active),
Cc1ccc(-c2ccc(CNc3nc(-c4ccccc4C(C)C)ncc3F)cc2)cn1,76.4 nM (active),
COc1ccccc1-c1ncc(C)c(NCc2ccc(-c3cccnc3)cc2)n1,764 nM (active),
Cc1cnc(-c2ccccc2C(C)C)nc1NCC1CCN(c2cnccn2)CC1,121 nM (active),
Cc1nc(-c2ccccc2C(C)C)nc(NCc2ccc(-c3cccnc3)cc2)c1C,136 nM (active),
FC(F)(F)c1ccccc1-c1nc(NCc2ccc(-c3cncnc3)cc2)c2ccccc2n1,1920 nM (active),
CC(C)c1ccccc1-c1nc2c(c(NCc3ccc(-c4cccnc4)cc3)n1)CCNC2,482 nM (active),
Nc1nc(NCc2ccc(-c3cccnc3)cc2)c2ccccc2n1,,-16.9% (inactive)
CC(C)c1ccccc1-c1ncc(F)c(NC(C)(C)c2ccc(-n3ccnn3)cc2)n1,4820 nM (active),
N#Cc1cccc(-c2ccc(CNc3nc(-c4ccccc4C(F)(F)F)nc4ccccc34)cc2)c1,2710 nM (active),
O=[N+]([O-])c1ccccc1-c1nc(NCc2ccc(-c3cccnc3)cc2)c2ccccc2n1,4290 nM (active),
